# Screening data as filed in PubChem.
# Only some compounds are listed: those with a hit (about 6.8% of all), similar ones and a draw of the others.
# KB-3-1 tox – qHTS assay for MDR1-selective chemotherapeutics: Primary screen using the parental adenocarcinoma cell KB-3-1; Potency, µM (series often up to 46.1 µM), usual class: cytotoxic; 400,000 compounds, 1.4% hits; KB-3-1 viability, CellTiter-Glo ATP luminescence, 72 h; AID 1347075, 2019; also: % is scaled to controls: 0 for no effect and ±100 for the full control effect; nearly all actives have a fitted effect of over 60% in size
#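 Cytotoxicity measured as CellTiter-Glo luminescence after 72 h at 37 C. Compound titrations were pinned onto drug-naive KB-3-1 parental adenocarcinoma cells grown in DMEM with 10% FBS, and normalized data fitted to concentration-response curves.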
# TSG101-PTAP inh – qHTS Assay for Iinhibitors of HIV-1 Budding by Blocking the Interaction of PTAP/TSG101; Potency, µM (titrated, usually from 115 µM), inactives show top-dose activity change, negative = inhibition, most hits filed as inhibitors; AID 493005, 2010; Fluorescence polarization, FITC-PTAP peptide / Tsg101 binding; 340,000 tested, under 10 active; Tumor susceptibility gene 101 protein (Homo sapiens), Q99816; active = well fitted inhibition curve with a large enough effect in the main read-out, with a control signal flat, not every such curve was filed as active; inconclusive = small, poorly fitted or top-dose-only effect, or effect the other way, or a change in a side signal; inactive = no such curve, though single readings can be large or run the other way; also: % of control where 0% means no effect
# Target sequence (Q99816 whole entry, looked up): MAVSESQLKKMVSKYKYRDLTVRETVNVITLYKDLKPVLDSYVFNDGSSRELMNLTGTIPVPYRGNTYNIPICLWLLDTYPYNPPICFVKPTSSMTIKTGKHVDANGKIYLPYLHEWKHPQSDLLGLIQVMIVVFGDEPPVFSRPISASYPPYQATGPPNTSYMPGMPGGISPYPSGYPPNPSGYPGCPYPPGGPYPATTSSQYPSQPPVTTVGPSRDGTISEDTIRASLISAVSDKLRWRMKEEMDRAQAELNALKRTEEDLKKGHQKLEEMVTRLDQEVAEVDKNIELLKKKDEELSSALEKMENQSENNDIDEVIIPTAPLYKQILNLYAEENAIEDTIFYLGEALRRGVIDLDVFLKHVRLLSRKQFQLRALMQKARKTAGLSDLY
#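 FP read-out: FITC-PTAP peptide, 50 nM final, binding Tsg101 binding domain, 10 uM final; 20 min, r.t.; 10 mM HEPES pH 7.5, 0.15 M NaCl, 0.01% Tween 20, 3 mM EDTA, 0.1 mM TCEP.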
# SW480 rereplic – A quantitative high throughput screen for small molecules that induce DNA re-replication in SW480 colon adenocarcinoma cells. Potency, µM (titrated, usually from 46.1 µM), for the others: top-dose re-replication activation, actives largely listed as activators. 340,000 compounds, 1.8% hits. AID 624297, 2012. SW480 DNA re-replication, Hoechst DNA content imaging, 48 h; also: % of control where 0% means no effect; nearly all actives have a fitted effect of over 55% in size
#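 Cells (250 per well) received 23 nL compound or DMSO by pin tool and were kept 48 hr at 37 C, 5% CO2. Nuclei were then stained with Hoechst for 40 min and scanned for DNA content.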
# KB-V1 MDR tox – qHTS assay for MDR1-selective chemotherapeutics: Primary screen using the drug-selected MDR subline cells KB-V1; KB-V1 MDR cells viability, CellTiter-Glo, 72 h; Potency, µM (highest dose often 46.1 µM), usual class: cytotoxic; 400,000 compounds, 3.4% hits; AID 1347076, 2019; also: % is scaled to controls: 0 for no effect and ±100 for the full control effect; nearly all actives have a fitted effect of over 60% in size
#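 Luminescent ATP read-out (CellTiter-Glo, 10 min) measures survival of drug-selected KB-V1 MDR cells after 72 h, 37 degrees C compound exposure. Medium: phenol-red-free DMEM, 10% FBS. Values from fitted concentration-response curves.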
# MCF10A rereplic – A quantitative high throughput screen for small molecules that induce DNA re-replication in MCF 10a normal breast cells; AID 624296, 2012; MCF 10A DNA re-replication, Hoechst nuclear intensity, 48 h; 350,000 compounds, 2.9% hits; Potency, µM (titrated, usually from 46.1 µM), for the others: top-dose activity, positive = re-replication, usual class: activators; also: % of control where 0% means no effect; nearly all actives have a fitted effect of over 50% in size
# PINK1 expr mod – A Quantitative High throughput Screen to Identify Chemical Modulators of PINK1 Expression; AID 624263, 2012; 410,000 compounds, 0.2% hits; Potency, µM (titrated, usually from 76.6 µM), without a hit: at the top dose activation (PINK1 increase), hits mostly activators; PINK1 immunofluorescence, high-content cytometry, 24 h; active = well fitted activation curve with a large enough effect; inconclusive = small, poorly fitted or top-dose-only effect; cell line not stated here; also: % of control where 0% means no effect; nearly all actives have a fitted effect of over 65% in size
#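 Readout is PINK1 immunofluorescence, quantified alongside mitochondrial, cell and nuclear markers by laser-scanning microplate cytometry. Cells from a stable line were exposed to compound titrations (5 concentrations) for 24 hours, with CCCP controls.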
# The depositor's hits bear a star; i = inactive; ? = inconclusive; nt = not tested or not shown; ! = repeats disagree; [ ] = dose if it differs, or a comment. Unless noted, calls follow the shape of the dose curve; as a rule, active = well fitted curve in the direction sought with a large enough effect; inconclusive = small, poorly fitted or top-dose-only effect, or another doubt; inactive = no such curve, though single readings can be large; an effect the other way counts as inactive or inconclusive. Potency is read from the fitted curve at half-maximal effect.
SMILES,KB-3-1 tox,TSG101-PTAP inh,SW480 rereplic,KB-V1 MDR tox,MCF10A rereplic,PINK1 expr mod
Cc1nn2c(-c3ccncc3)nnc2c2ccccc12,i,-7.4%,5.9%,i,-17.0%,0.2%
Cc1cc(=O)n2[nH]c(C)c(-c3ccccc3)c2n1,i,-4.8%,-3.9%,?,-6.2%,0.6%
Cc1ncc2c(c1CNS(=O)(=O)N(C)C)CCN(C(=O)/C=C/c1ccccc1Cl)C2,nt,nt,nt,nt,nt,-0.1%
Cc1oc(-c2ccccc2NC(=O)c2ccccc2)nc1CNC(=O)c1c(-c2ccccc2)noc1C,nt,nt,nt,nt,nt,1.2%
Cc1nn(-c2ccccc2)c(C)c1/C=N/NC(=O)c1cc(C2CC2)[nH]n1,i,0.3%,0.4%,i,-4.4%,1.2%
Cc1ccc(-n2c3c(c(O)c(-c4ccccc4)c2=O)C(=O)CC(C)(C)C3)cc1,i,0.1%,?,11.6µM*,9.3%,3.1%
CC(C)Sc1nnc2c3ccccc3n(C)c2n1,nt,nt,nt,nt,nt,0.9%
CC(C)N(C(=O)CSc1nnc(NC(=O)c2cccs2)s1)C(C)C,i,-0.2%,-3.0%,23.1µM*,-0.7%,0.5%
CCCn1c(NC(=O)c2ccccc2)nc2ccccc21,?,-1.0%,3.0%,14.6µM*,4.9%,3.2%
COc1cccc(NC(=O)CSC2=Nc3ccccc3C3=NC(CCC(=O)NC4CCCCC4)C(=O)N23)c1 (stereo not drawn),i,nt,nt,i,nt,2.6%
COc1cc(NC(=O)c2cccnc2)ccc1NC(=O)c1ccccc1Cl,i,-1.3%,-14.3%,i,-8.4%,6.3%
COc1cc(NC(=O)c2csc(N)n2)cc(C(=O)Nc2cccc(C(F)(F)F)c2)c1,5.8µM*,1.5%,?,7.31µM*!,?,-2.7%
COc1ccc(-c2nn(-c3ccccc3)cc2/C=N/O)cc1OC,i,-1.7%,?,i,16.4µM*,2.9%
Nn1cnnc1N/N=C\c1ccc(-c2ccccc2[N+](=O)[O-])o1,7.31µM*,-2.2%,1.7%,2.06µM*,?,0.7%
CC(Oc1ccc(F)cc1)C(=O)N1CCC(c2nc3ccccc3s2)CC1 (stereo not drawn),i,nt,nt,8.2µM*,nt,2.3%
CCCn1c(NC(=O)c2ccc(C)cc2)nc2ccccc21,?,-7.8%,?,?,?,3.7%
O=C(CSc1nc2ccccc2c(=O)n1-c1ccccc1)N/N=C/C=C/c1ccccc1[N+](=O)[O-],i,-5.0%,13.9%,i,4.61µM*,1.6%
COc1cc(C(=O)OCC(=O)N2c3ccccc3NC(=O)C2(C)C)ccc1OCC(C)C,i,-7.3%,6.8%,20.6µM*,?,-2.7%
COCCCNC(=O)Cn1c(=O)n(-c2cccc(C)c2)c(=O)c2c1c1cc(C)ccc1n2C,nt,nt,nt,nt,nt,-0.2%
O=c1[nH]c(=S)[nH]c2nc[nH]c12,i,nt,nt,?,nt,0.5%
COc1ccc2c(c1OC)C(=O)N1N=C(c3ccccc3)CC21 (stereo not drawn),i,-5.5%,-1.1%[9.22 µM],i,1.3%,2.3%
COc1ccc(/C=C/c2ccc3ccccc3n2)cc1OC,?,nt,nt,i,nt,1.9%
COc1cc2cc(/C=C/C(=O)c3ccco3)c(Cl)nc2cc1OC,?,-4.1%,20.6µM*,?,23.1µM*,-3.0%
